Laboratory results reported in article PMC5540273 (PLoS ONE, 2017).

system: ERBB3; conditions: concentration: 1 μM,replicates: in singlicate; n = 1
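Note: KINOMEscan kinase panel screen.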

SMILES	%Inh [%]
CS(=O)(=O)c1cccc(CNc2nc(Nc3ccc4c(c3)[C@@H]3C[C@@H]4CNC3=O)ncc2C(F)(F)F)c1	0
CSc1nccc(-c2c(-c3ccc(F)cc3)ncn2CCCN2CCOCC2)n1.Cl [SB-217146]	0
O=C1NCCc2[nH]c(-c3ccncc3)cc21	21
FC(F)(F)c1cc(Br)cc(Nc2nccc(-c3cnn4ncccc34)n2)c1 [GW810578]	1
CN(c1ccc2c(c1)nc(NCc1ccc(F)cc1)n2C)c1ccnc(Nc2ccc(CS(C)(=O)=O)cc2)n1.Cl [GW813244]	0
Cc1ccc(CC(=O)N2CCc3cc(-c4cn(C)c5ncnc(N)c45)ccc32)cc1 [GSK2634758]	10
O=C(NCC1CC1)c1ccc(-c2cc(C(=O)NC3CC3)ccc2F)cc1 [GW810445]	0
CCn1c(-c2nonc2N)nc2cncc(Br)c21 [SB-738004]	43
CN1CCN(CCCNc2nccc(-c3c(-c4ccc(F)cc4)nn4cc(C(N)=O)ccc34)n2)CC1 [GW622475]	0
O=C(NOCC1CC1)c1cc(Br)c(F)c(F)c1Nc1ccc(I)cc1Cl	0
Cc1n[nH]c2cc(Nc3ccnc(Nc4cccc(CN5CCOCC5)c4)n3)ccc12 [GW682569]	12
C[C@@H]1CCN(C(=O)N2CCCC2)C[C@@H]1N(C)c1ncnc2[nH]ccc12	0
CS(=O)c1ccc(-c2coc3ccc(-c4n[nH]c(=O)o4)cc23)cc1 (centres unmarked)	13
CC(C(=O)NC1CCN(c2ccnc(Nc3ccc(F)cc3)n2)C1)c1ccc(Cl)cc1 (centres unmarked) [GSK1379713]	0
COC(=O)Nc1nc2cc(Oc3ccc(NC(=O)Nc4cc(C(F)(F)F)ccc4Cl)cc3)ccc2[nH]1.Cl [GW697465]	25
Cn1ccc2ncnc(Oc3ccc(NC(=O)Nc4cccc(C(F)(F)F)c4)c(F)c3)c21	24
O=c1[nH]cc(-c2ccc(O)cc2)c2sc(-c3ccncc3)cc12 [GSK1033723]	0
Cc1ccc2c(-c3ccnc(Nc4ccc(C(F)(F)F)cc4)n3)cnn2n1 [GW819776]	0
CN1CCN(CCNc2nc3cc(Oc4ccc(NC(=O)Nc5cc(C(F)(F)F)ccc5F)cc4)ccc3[nH]2)CC1.Cl.Cl [GW768504]	0

SMILES	%Inh [%]
Cc1ccc(C(=O)Nc2ccc(Oc3ccc4nc(NC(=O)C5CC5)cn4c3)c(F)c2)c(=O)n1-c1ccccc1	43
Nc1nccc(-c2ccc3c(N)n[nH]c3c2)n1 [GSK1034945]	0
COc1cccc(CNC(=O)NC2CCN(c3ccnc(Nc4cc(OC)c(OC)c(OC)c4)n3)C2)c1 (centres unmarked) [GSK1379765]	28
Cn1ccc2ncnc(Oc3ccc(NC(=O)Nc4cccc(C(F)(F)F)c4)c(Cl)c3)c21	5
CCNCC(Cc1ccccc1)NC(=O)c1cc(Br)c(-c2ccnc3[nH]ccc23)s1.Cl.Cl (centres unmarked) [GSK1383280]	0
Cc1cccc(-c2nc(Nc3ccncc3)c3sccc3n2)n1 [GW869641]	29
Cn1ccc2ncnc(Oc3ccc(NC(=O)Nc4cc(C(C)(C)C)on4)c(Cl)c3)c21	5
COc1cc2ncn(-c3cc(OCC4CCCCC4)c(C(N)=O)s3)c2cc1OC [GSK204559]	0
CCn1c(-c2nonc2N)nc2cncc(CNC3CCNCC3)c21.Cl [SB-747651]	8
O=C(Nc1cccc(C(F)(F)F)c1)c1cccc(Oc2ccc3nccn3n2)c1	40
COC(=O)c1cccc(NC(=O)NC2CCN(c3ccnc(Nc4cc(OC)c(OC)c(OC)c4)n3)C2)c1 (centres unmarked) [GSK1379767]	31
Cn1cc(-c2cccc3c(N)c(C(N)=O)nnc23)cn1	27
CCN1CCN(CCCC(=O)Nc2n[nH]c3nc(-c4ccc(O)cc4)c(Br)cc23)CC1 [SB-731579]	66
COc1cccc(OC)c1C(=O)Nc1cccc(-c2nn3ccccc3c2-c2ccnc(Nc3cccc(F)c3)n2)c1 [GSK361065]	0
Cl.Cl.NC[C@H](CC1CCCCC1)NC(=O)c1ccc(-c2ccnc3[nH]ccc23)s1 [GSK1581428]	0
COc1cc2c(Nc3ccc(NC(=O)c4ccccc4)cc3)ncnc2cc1OCCCN1CCOCC1 [GSK301329]	0
CC(=O)Nc1ccc(-c2cc3ncnc(SCC(=O)O)c3s2)cc1	8
C[C@@H]1CNc2c(sc3ccc4nc(-c5ccc(O)cc5)ccc4c23)C(=O)N1	0

system: ERBB4; conditions: concentration: 1 μM,replicates: in singlicate; n = 1

SMILES	%Inh [%]
CS(=O)(=O)c1cccc(CNc2nc(Nc3ccc4c(c3)[C@@H]3C[C@@H]4CNC3=O)ncc2C(F)(F)F)c1	20
CSc1nccc(-c2c(-c3ccc(F)cc3)ncn2CCCN2CCOCC2)n1.Cl [SB-217146]	0
O=C1NCCc2[nH]c(-c3ccncc3)cc21	0
FC(F)(F)c1cc(Br)cc(Nc2nccc(-c3cnn4ncccc34)n2)c1 [GW810578]	0
CN(c1ccc2c(c1)nc(NCc1ccc(F)cc1)n2C)c1ccnc(Nc2ccc(CS(C)(=O)=O)cc2)n1.Cl [GW813244]	19
Cc1ccc(CC(=O)N2CCc3cc(-c4cn(C)c5ncnc(N)c45)ccc32)cc1 [GSK2634758]	18
O=C(NCC1CC1)c1ccc(-c2cc(C(=O)NC3CC3)ccc2F)cc1 [GW810445]	33
CCn1c(-c2nonc2N)nc2cncc(Br)c21 [SB-738004]	11
CN1CCN(CCCNc2nccc(-c3c(-c4ccc(F)cc4)nn4cc(C(N)=O)ccc34)n2)CC1 [GW622475]	63
O=C(NOCC1CC1)c1cc(Br)c(F)c(F)c1Nc1ccc(I)cc1Cl	0
Cc1n[nH]c2cc(Nc3ccnc(Nc4cccc(CN5CCOCC5)c4)n3)ccc12 [GW682569]	43
C[C@@H]1CCN(C(=O)N2CCCC2)C[C@@H]1N(C)c1ncnc2[nH]ccc12	7
CS(=O)c1ccc(-c2coc3ccc(-c4n[nH]c(=O)o4)cc23)cc1 (centres unmarked)	5
CC(C(=O)NC1CCN(c2ccnc(Nc3ccc(F)cc3)n2)C1)c1ccc(Cl)cc1 (centres unmarked) [GSK1379713]	0
COC(=O)Nc1nc2cc(Oc3ccc(NC(=O)Nc4cc(C(F)(F)F)ccc4Cl)cc3)ccc2[nH]1.Cl [GW697465]	37
Cn1ccc2ncnc(Oc3ccc(NC(=O)Nc4cccc(C(F)(F)F)c4)c(F)c3)c21	2
O=c1[nH]cc(-c2ccc(O)cc2)c2sc(-c3ccncc3)cc12 [GSK1033723]	2
Cc1ccc2c(-c3ccnc(Nc4ccc(C(F)(F)F)cc4)n3)cnn2n1 [GW819776]	5
CN1CCN(CCNc2nc3cc(Oc4ccc(NC(=O)Nc5cc(C(F)(F)F)ccc5F)cc4)ccc3[nH]2)CC1.Cl.Cl [GW768504]	0

SMILES	%Inh [%]
Cc1ccc(C(=O)Nc2ccc(Oc3ccc4nc(NC(=O)C5CC5)cn4c3)c(F)c2)c(=O)n1-c1ccccc1	3
Nc1nccc(-c2ccc3c(N)n[nH]c3c2)n1 [GSK1034945]	25
COc1cccc(CNC(=O)NC2CCN(c3ccnc(Nc4cc(OC)c(OC)c(OC)c4)n3)C2)c1 (centres unmarked) [GSK1379765]	38
Cn1ccc2ncnc(Oc3ccc(NC(=O)Nc4cccc(C(F)(F)F)c4)c(Cl)c3)c21	12
CCNCC(Cc1ccccc1)NC(=O)c1cc(Br)c(-c2ccnc3[nH]ccc23)s1.Cl.Cl (centres unmarked) [GSK1383280]	22
Cc1cccc(-c2nc(Nc3ccncc3)c3sccc3n2)n1 [GW869641]	13
Cn1ccc2ncnc(Oc3ccc(NC(=O)Nc4cc(C(C)(C)C)on4)c(Cl)c3)c21	0
COc1cc2ncn(-c3cc(OCC4CCCCC4)c(C(N)=O)s3)c2cc1OC [GSK204559]	0
CCn1c(-c2nonc2N)nc2cncc(CNC3CCNCC3)c21.Cl [SB-747651]	0
O=C(Nc1cccc(C(F)(F)F)c1)c1cccc(Oc2ccc3nccn3n2)c1	0
COC(=O)c1cccc(NC(=O)NC2CCN(c3ccnc(Nc4cc(OC)c(OC)c(OC)c4)n3)C2)c1 (centres unmarked) [GSK1379767]	0
Cn1cc(-c2cccc3c(N)c(C(N)=O)nnc23)cn1	0
CCN1CCN(CCCC(=O)Nc2n[nH]c3nc(-c4ccc(O)cc4)c(Br)cc23)CC1 [SB-731579]	0
COc1cccc(OC)c1C(=O)Nc1cccc(-c2nn3ccccc3c2-c2ccnc(Nc3cccc(F)c3)n2)c1 [GSK361065]	84
Cl.Cl.NC[C@H](CC1CCCCC1)NC(=O)c1ccc(-c2ccnc3[nH]ccc23)s1 [GSK1581428]	0
COc1cc2c(Nc3ccc(NC(=O)c4ccccc4)cc3)ncnc2cc1OCCCN1CCOCC1 [GSK301329]	85
CC(=O)Nc1ccc(-c2cc3ncnc(SCC(=O)O)c3s2)cc1	3
C[C@@H]1CNc2c(sc3ccc4nc(-c5ccc(O)cc5)ccc4c23)C(=O)N1	6
